Assay results as given in PubChem BioAssay AID504580 (NMMLSC, 2011).
The campaign covered roughly 2,000 compounds. Fewer than 10 were called active.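 The calls were made as follows: active = compounds that quench the bead-bound fluorescent RNA probe, cutting fluorescence to under half of the solvent control; inactive = the rest.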 Not all results are given here.

Test: bead-bound FAM aptamer signal quenchers – biochemical, single point, cherry pick 1, flow cytometry, artefact control for GRK2 RNA aptamer inhibitor project, confirmation (AID 504580);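 also: counterscreen run without GRK2 so only probe quenching by compound is measured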
Conditions: Carboxyfluorescein RNA aptamer on beads, flow cytometry quenching; at 10 µM; stronger effect = lower value

SMILES | fluorescence response (% of DMSO)
Cc1nn(Cc2ccc(F)cc2)c(C)c1NC(=O)c1noc2c1CCc1ccccc1-2 | 97% (inactive)
CNS(=O)(=O)c1cccc(C(=O)NCC2CCCCC2)c1 | 101% (inactive)
CSc1nc2ccccc2c(=O)n1Cc1ccc(F)cc1 | 100% (inactive)
CCOC(=O)C(C)n1cnc2scc(-c3ccc(C)c(C)c3)c2c1=O (stereo not drawn) | 95.4% (inactive)
CCN1/C(=C\c2ccc3ccccc3[n+]2CC)Sc2cc(C)ccc21 | 173% (inactive)
O=C(COc1ccccc1)NCCc1nc2ccccc2[nH]1 | 99.7% (inactive)
Cc1ccc(S(=O)(=O)CCC(=O)Nc2nnc(CC(C)C)s2)cc1 | 99.8% (inactive)
CC(C)Cn1c(CN(Cc2ccccc2)Cc2ccccc2)nc2c1c(=O)n(C)c(=O)n2C | 98% (inactive)
CCC(=C/c1sc2ccc3ccccc3c2[n+]1C)/C=C1\Sc2ccc3ccccc3c2N1C | 10.7% (active)
CCOCCCNC(=O)C(NC(=O)CNC(=O)c1ccccc1)c1ccc(OC)cc1 (stereo not drawn) | 96% (inactive)
O=C(c1cnn(-c2ccc(Cl)cc2)c1)c1ccccc1O | 101% (inactive)
CCCc1nc2ccccc2c(=O)n1NC(=O)c1c(O)c2ccccc2[nH]c1=O | 101% (inactive)
O=C(NCC12CC3CC(C1)CC(CNC(=O)N1CCCC1)(C3)C2)N1CCCC1 | 98.2% (inactive)
Cn1c(=O)c2c(nc(N3CCOCC3)n2CCNC2=NCCC2)n(C)c1=O | 99.8% (inactive)
CCCCn1nc(C(=O)OCC(=O)Nc2sccc2C(N)=O)c2ccccc2c1=O | 99.8% (inactive)
Cn1c(=O)[nH]c(=O)c2c1nc(N1CCN(C(c3ccccc3)c3ccccc3)CC1)n2CCO | 98.3% (inactive)
C/C(=N\Nc1nc2ccccc2[nH]1)c1cccs1 | 92.8% (inactive)
CCOc1ccccc1C(=O)NCc1ccco1 | 96% (inactive)
O=C(NCc1ccccc1Cl)c1ccc2c(=O)n(CC3CCCO3)c(=S)[nH]c2c1 (stereo not drawn) | 95.6% (inactive)
COc1cc(C(=O)NCc2ccc3c(c2)cc(C)n3C)cc(OC)c1OC | 96.5% (inactive)
O=C(COC(=O)c1ccc(F)cc1F)Nc1ncccn1 | 95.8% (inactive)
CCOC(=O)c1sc2nc(CSc3ccccc3)[nH]c(=O)c2c1C | 106% (inactive)
COCCn1c(C)cc(C(=O)CN2c3cccc4cccc(c34)S2(=O)=O)c1C | 98% (inactive)
O=C(Oc1ccc(Br)cc1)c1cccnc1 | 96.7% (inactive)
COc1cc(C(=O)OCC(=O)N(CC(C)C)C2CCS(=O)(=O)C2)ccc1OCC(C)C (stereo not drawn) | 91.4% (inactive)
Cc1cc2cc(CNC(=O)c3cccs3)ccc2[nH]1 | 86.2% (inactive)

SMILES | fluorescence response (% of DMSO)
O=C(Nc1nnc(-c2ccccc2)o1)c1cccc(S(=O)(=O)N2CCOCC2)c1 | 101% (inactive)
O=C(c1ccc(Cl)cc1)c1ccc(OCC(O)CN2CCCCC2)cc1 (stereo not drawn) | 101% (inactive)
Cc1ccc(-c2nn(-c3ccccc3)cc2/C=C2\SC(=S)N(CCCCCC(=O)O)C2=O)o1 | 136% (inactive)
C=C(C)C(=O)Nc1cccc(C2=NOC3(C2)C[C@H](C(N)=O)N(C(=O)C(c2ccccc2)c2ccccc2)C3)c1 (stereo partly drawn) | 102% (inactive)
CSc1ccc(/C=C2\NC(=O)NC2=O)cc1 | 95.8% (inactive)
O=C(CCS(=O)(=O)c1ccc(Br)cc1)NCCc1ccc(Cl)cc1 | 102% (inactive)
CCN1/C(=C/c2ccc3ccc(C)cc3[n+]2CC)Sc2ccccc21 | 142% (inactive)
O=C(Nc1ccc(-c2nnc(-c3ccccc3)o2)cc1)c1ccc(Br)o1 | 98.8% (inactive)
CC(=O)c1ccc(OCC(O)CN2CCN(S(=O)(=O)c3cccc(Br)c3)CC2)cc1 (stereo not drawn) | 142% (inactive)
Cc1cccc(NC(=O)C2CCCN(C(=O)NCc3ccccc3)C2)c1C (stereo not drawn) | 102% (inactive)
COc1ccc(-n2nc(C(=O)NCC(=O)N3CCCCCC3)c3ccccc3c2=O)cc1Cl | 105% (inactive)
O=C(c1cc2cc(F)ccc2[nH]1)N1CCN(c2ccc(F)cc2)CC1 | 97.9% (inactive)
OC(CN=c1sc2ccccc2n1CC(O)COc1ccccc1)COc1ccccc1 (stereo not drawn) | 95.8% (inactive)
Cc1csc(=O)n1CC(=O)OCC(=O)N(CC(C)C)c1c(N)n(Cc2ccccc2)c(=O)[nH]c1=O | 99.2% (inactive)
Cc1ccccc1CN1CCN(CC(=O)NCc2ccccn2)C1=O | 101% (inactive)
CCN1C(=O)[C@H]2[C@@H](c3ccc(-c4ccc(OC)cc4)cc3)N[C@@](Cc3ccccc3)(C(=O)OC)[C@H]2C1=O | 96.4% (inactive)
COc1ccc(C(=O)NCCNc2ccc([N+](=O)[O-])cn2)cc1 | 99.4% (inactive)
CC(C)CN(C(=O)c1cccc(S(=O)(=O)N2CCCCC2)c1)C1CCS(=O)(=O)C1 (stereo not drawn) | 102% (inactive)
O=C(NC(=O)c1cc(OCC(F)(F)F)ccc1OCC(F)(F)F)Nc1ccccc1 | 103% (inactive)
Cc1nc(C(=O)NCc2ccccc2)sc1C1(C)CC(c2cccnc2)=NO1 (stereo not drawn) | 97.1% (inactive)
NC(=O)C1CCN(C(=O)c2ccc3c(=O)n(Cc4cccc(Br)c4)c(=S)[nH]c3c2)CC1 | 98.1% (inactive)
COc1cccc(CN(C)CC(=O)Nc2sc3c(c2C#N)CCC3)c1 | 99.9% (inactive)
O=S(=O)(Nc1ccc(-c2ccc(N3CCOCC3)nn2)cc1)c1cc(Cl)ccc1Cl | 108% (inactive)
Cc1nc(Nc2ccccc2F)c2nnn(Cc3ccccc3Cl)c2n1 | 99.8% (inactive)
COc1ccc(NC(=O)CN(C)C(=O)c2cc(-c3ccc(C)o3)nc3ccccc23)cc1 | 100% (inactive)
COc1ccccc1NC(=O)CSc1nc2sc3c(c2c(=O)n1-c1ccccc1)CCN(C)C3 | 94.8% (inactive)

SMILES | fluorescence response (% of DMSO)
O=c1[nH]c(SCc2ccccc2)nnc1-c1ccccc1 | 98.2% (inactive)
COC(=O)N/N=C/c1ccc(/C=N/NC(=O)OC)cc1 | 100% (inactive)
O=C(CCNC(=O)c1ccccc1)NN=Cc1ccc(Br)o1 | 96.6% (inactive)
Cc1ccc(N2C(=O)C3N=NN(CC(=O)N4N=C(c5cccc6ccccc56)CC4c4ccccc4)C3C2=O)cc1 (stereo not drawn) | 101% (inactive)
CC(=O)N1CC[n+]2c(-c3ccc([N+](=O)[O-])cc3)csc21 | 103% (inactive)
Cc1cc(C(=O)NC2CCN(Cc3ccccc3)CC2)n[nH]1 | 96.6% (inactive)
O=C(O)c1ccc2c(c1)C(=O)N(c1ccc(/C=C/C(=O)c3ccccc3)cc1)C2=O | 99.8% (inactive)
O=C1C2N=NN(CC(=O)N3N=C(c4cccc5ccccc45)CC3c3ccccc3)C2C(=O)N1c1ccccc1 (stereo not drawn) | 91.2% (inactive)
C/C(=N\OCC(=O)O)c1ccc(Cl)cc1 | 101% (inactive)
CCOC(=O)C1CCCN(Cc2nc(N)nc(Nc3ccc(C)cc3)n2)C1 (stereo not drawn) | 80% (inactive)
Cc1ccc(C(CNC(=O)Nc2cccc(C)c2)N2CCN(C)CC2)cc1 (stereo not drawn) | 98% (inactive)
O=C(NCc1ccccc1)c1cccc(NC(=O)C2CCCCC2)c1 | 98% (inactive)
CN(Cc1ccccc1)C(=O)c1cccc(C(=O)N(C)Cc2ccccc2)c1 | 101% (inactive)
COCCCNC(=O)CNC(=O)c1nn(-c2ccc(OC)cc2)c(=O)c2ccccc12 | 96.3% (inactive)
Cc1cc(/C=C2\SC(=O)N(C)C2=O)c(C)n1-c1cccc(C(=O)O)c1 | 96.6% (inactive)
COc1ccc(N2CCN(C(CNS(=O)(=O)c3ccc(C)cc3)c3ccccc3)CC2)cc1 (stereo not drawn) | 98.2% (inactive)
CN/C(=C\[N+](=O)[O-])NCCSCc1csc(CN(C)C)n1 | 99.2% (inactive)
COc1ccc(Nc2nc(-c3cccnc3)nc3ccccc23)cn1 | 101% (inactive)
Nc1ccc2nc3c(=O)[nH]c(=S)[nH]c3nc2c1 | 83.9% (inactive)
COC(=O)c1ccc(C)c(NC(=O)C2CC(=O)N(C3CCCC(C)C3C)C2)c1 (stereo not drawn) | 94.9% (inactive)
O=C(NNc1ncnc2c1cnn2-c1ccccc1)c1ccco1 | 97.9% (inactive)
Cc1ccccc1-c1nnn(CC(=O)c2ccc(S(=O)(=O)N3CCCC3)cc2)n1 | 96.4% (inactive)
COc1ccc(Nc2cc(Sc3ccc(OC)cc3)ncn2)cc1 | 101% (inactive)
CN(CC(=O)Nc1ccc(N2CCOCC2)cc1)CC(=O)Nc1ccccc1[N+](=O)[O-] | 101% (inactive)
CC(NC(=O)C1CCCN(S(=O)(=O)c2ccc(-n3cnnn3)cc2)C1)c1ccc(F)cc1 (stereo not drawn) | 105% (inactive)
COc1ccc(Cl)cc1NC(=O)CCS(=O)(=O)c1cc2c(cc1C)NC(=O)CO2 | 99.6% (inactive)
